# Bioassay records (PubChem BioAssay)
# Anthrax LF prot: blocks Bacillus anthracis lethal factor protease | P15917 | multiplex microsphere protease cleavage assay, LF | inhibition, % at 10 µM | 360,000 compounds, 0.12% hits | AID 588501
# BoNT-F LC inh: BoNT F light chain protease inhibition | Multiplex microsphere protease cleavage assay, flow cytometry | inhibition, % at 10 µM | 360,000 compounds, 0.22% hits | AID 588497; in the data active = inhibition above about 35%, passing the limit was not always enough; inconclusive = no clear call, values can overlap the other calls
# GDH-TPI inh: GDH-TPI coupled enzyme inhibition counter-screen; GDH-TPI coupled enzyme counterscreen, NADH absorbance; inhibition, % at 4.8 µM; 360,000 compounds, 1.2% hits; in the data active = inhibition above about 30%
# FBA Mtb inh: Mtb fructose-bisphosphate aldolase inhibition; P9WQA3; purified M. tuberculosis FBA, fluorescence read-out; inhibition, % at 1 µM; 360,000 compounds, 2.3% hits; in the data active = inhibition above about 27%
# Autofluor counter: flagged as autofluorescent in microsphere protease counterscreen; compound autofluorescence counterscreen, microsphere flow cytometry; hits give high values; fluorescence intensity (test concentration not listed); 360,000 compounds, 3.1% hits; in the data active = fluorescence intensity above about 16000; inconclusive = no clear call, values can overlap the other calls
# BoNT-A LC inh2: blocks Botulinum neurotoxin A light chain protease | multiplex microsphere protease substrate cleavage, flow cytometry | inhibition, % at 10 µM | 360,000 compounds, 0.17% hits | AID 588499
# Hits are given with their value; 0 = inactive; ? = inconclusive; - = no result shown; + = active, no number. A selection: hits, their analogues and other compounds. The true share with any hit is near 6.6%. Rule as the data show it, unless noted: active = inhibition above about 30%; inconclusive = no clear call, values can overlap the other calls; inactive = below that.
SMILES,Anthrax LF prot,BoNT-F LC inh,GDH-TPI inh,FBA Mtb inh,Autofluor counter,BoNT-A LC inh2
Cn1c2ccccc2c2ncn(Cc3ccc(F)cc3)c(=O)c21,0,?,0,0,0,?
COc1ccc(-c2cc(C(=O)N3CCCc4ccccc43)no2)cc1OC,0,0,0,0,22113,0
Fc1cccc(-c2ncc(-c3ccccc3)o2)c1,0,0,0,0,0,0
CCCCN(CCCC)S(=O)(=O)c1ccc(NC(=O)CN2CCOCC2)cc1,0,0,0,0,20756,0
O=C(Oc1ccc2c3c(c(=O)oc2c1)CCC3)c1ccco1,0,0,0,+,0,0
CCS(=O)(=O)N1CCN(c2ccccn2)CC1,0,0,0,0,26268,0
COC(=O)c1cccc(S(=O)(=O)N(Cc2ccco2)Cc2cc3cc(OC)c(OC)cc3[nH]c2=O)c1,0,0,0,0,0,0
COc1ccc(-c2onc3ccc(C(=O)/C=C/N(C)C)cc23)cc1,0,44.9,0,0,0,0
O=C(Nc1ccc2c(c1)OCO2)C1CC(=O)N(c2ccc(F)cc2)C1 (stereo unspecified),0,0,0,0,0,0
COc1ccc(OCC(=O)Nc2cc(OC)cc(OC)c2)cc1,0,0,0,0,0,0
CSc1cccc(NC(=O)C2(S(=O)(=O)c3ccc(C)cc3)CC2)c1,0,0,0,0,0,0
COc1ccc(S(=O)(=O)Nc2ccc(Cc3ccncc3)cc2)cc1OC,0,0,0,0,0,0
CC1=C(C(=O)Nc2ccccc2)C(c2cccnc2)n2nc(-c3cccnc3)nc2N1 (stereo unspecified),0,0,0,0,22749,0
CC(=O)Nc1ccc(C2=NN(c3ccccc3)C(c3cccs3)C2)cc1 (stereo unspecified),0,0,0,189.1,0,0
CN(C)S(=O)(=O)c1ccc(NC(=O)Cn2nc(-c3ccc4c(c3)OCCO4)ccc2=O)cc1,0,0,0,0,0,0
O=S(=O)(c1ccc2ncn(O)c2c1)N1CCOCC1,0,0,0,0,0,0
CCCOC(=O)c1ccc(-c2ccc(C=O)o2)cc1,0,0,36,0,0,0
COc1cccc(NC(=O)CN(C)C(=O)CC2CCCCC2)c1,0,0,0,0,0,0
CN1CCCC(OC(=O)c2cccc(Br)c2)C1 (stereo unspecified),0,?,0,0,0,0
Cc1ccc(NC(=O)C2(C)CCN2CCc2ccccc2)cc1 (stereo unspecified),0,0,0,0,0,0
COc1ccccc1C1(O)C(=O)Nc2ccc(C)cc21 (stereo unspecified),0,0,0,0,0,0
CCn1c(COc2ccc(C)cc2)nnc1SCc1nc2ccccc2[nH]1,0,0,0,0,19776,0
CC1CC(=O)c2cnc(N)nc2C1 (stereo unspecified),0,0,0,0,22837,0
Cn1c(Cl)nc2c1c(=O)n(Cc1cccc(Br)c1)c(=O)n2C,0,0,0,0,20509,0
COc1cc(NC(=S)N2CCN(S(=O)(=O)c3ccccc3)CC2)cc(OC)c1,0,0,0,0,0,0
SMILES,Anthrax LF prot,BoNT-F LC inh,GDH-TPI inh,FBA Mtb inh,Autofluor counter,BoNT-A LC inh2
Cc1ccc(NC(=O)c2ccccc2NS(=O)(=O)c2ccc(Cl)s2)cc1S(=O)(=O)N1CCOCC1,0,0,0,0,0,0
O=C(/C=C/c1ccco1)Oc1cc(Br)cc(/C=N/NC(=O)c2ccccc2O)c1,0,0,43,0,0,0
CC(=O)c1cccc(NC(=O)Cc2cccs2)c1,0,0,0,0,23709,0
CC(=O)c1ccc(OCC(O)CN2CCCC(C)C2)cc1 (stereo unspecified),0,0,0,0,0,0
CC(=O)SCCC(=O)Nc1ccccc1,0,0,0,0,17839,?
CC(/C=N/NC(=O)c1ccncc1)=C\c1ccc(C(C)C)cc1,0,0,0,0,22320,0
Cc1noc(C)c1CSCC(=O)OCC(=O)Nc1ccc(OC(F)(F)F)cc1,0,0,0,0,0,0
CCn1c(N)nc2ccccc21,0,0,0,0,0,0
